AmpC inh detg: blocks E. coli AmpC beta-lactamase in detergent assay. Potency, µM (series often up to 114 µM), for the others: top-dose activity change, negative = inhibition, hits mostly inhibitors. actives 0.041% (n = 370,000). AID 485294. P00811. AmpC hydrolysis of nitrocefin, absorbance 480 nm, 0.01% Triton;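 further: 0% = no-compound wells and -100% = no-enzyme wells; nearly all actives have a fitted effect of over 25% in size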
Target sequence (P00811 whole entry, looked up): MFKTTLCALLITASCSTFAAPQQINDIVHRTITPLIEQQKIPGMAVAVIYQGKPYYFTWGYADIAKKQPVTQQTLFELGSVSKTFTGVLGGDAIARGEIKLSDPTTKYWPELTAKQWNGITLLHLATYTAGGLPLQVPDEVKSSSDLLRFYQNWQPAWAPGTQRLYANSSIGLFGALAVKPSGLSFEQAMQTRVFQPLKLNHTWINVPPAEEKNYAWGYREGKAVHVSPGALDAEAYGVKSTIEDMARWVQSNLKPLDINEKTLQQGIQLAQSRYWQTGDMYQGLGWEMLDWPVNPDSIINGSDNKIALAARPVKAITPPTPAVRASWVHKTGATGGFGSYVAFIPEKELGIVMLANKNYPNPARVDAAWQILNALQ
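20 mM phosphate pH 7.0 + 0.01% (detergent screen) or 0.0001% Triton X-100; 5.3 nM AmpC reagent; cpd preinc 15 min RT; nitrocefin (800 uM stock) to start; A480 q20 s × 4 min; Activity was normalised to no-enzyme and no-compound control wells.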
Sm TGR inh: blocks Schistosoma mansoni thioredoxin glutathione reductase; purified TGR, DTNB reduction, TNB absorbance 405 nm; Q962Y6; actives 3% (n = 360,000); Potency, µM (highest dose often 114 µM), without a hit: at the highest dose activity change, negative = inhibition, usual class: inhibitors; AID 485364; further: on the % scale 0 is the no-effect control and ±100 the full control effect; nearly all actives have a fitted effect of over 60% in size
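TGR 20 nM + NADPH 100 uM (dispensed conc.), cpd preinc 15 min RT; start with NADPH (500 uM addition) then DTNB (15 mM addition). Kinetic TNB absorbance, 405 nm filter. Four-parameter Hill fit across titration.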
AmpC no deterg: AmpC beta-lactamase inhibition without detergent. P00811. AmpC nitrocefin hydrolysis, absorbance 480 nm, 0.0001% Triton. Potency, µM (series often up to 57.1 µM), without a hit: top-dose activity change, negative = inhibition, hits mostly inhibitors. actives 0.52% (n = 330,000);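 further: plate controls were no compound for no effect and no enzyme for full effect; nearly all actives have a fitted effect of over 20% in size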
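AmpC (5.3 nM in the dispensed reagent) in 20 mM phosphate pH 7.0 with 0.01% (detergent screen) or 0.0001% Triton X-100 was preincubated with compounds for 15 min at room temperature. Nitrocefin was then added from an 800 uM solution, and hydrolysis was followed at 480 nm.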
Pf growth 96h: P. falciparum growth inhibition at 96 hour, primary screen for plastid delayed-death inhibitors | P. falciparum luciferase reporter growth, 96 h | AID 504834 | Potency, µM (series often up to 28.7 µM), inactives show at the top dose activity change, negative = inhibition, hits mostly inhibitors | actives 6.9% (n = 320,000); further: on the % scale 0 is the no-effect control and ±100 the full control effect
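Cell-based qHTS: luciferase-tagged P. falciparum in erythrocytes (2% hematocrit, 0.05% parasitemia final) incubated with compounds for 96 hours, 37 C, 5% CO2; luciferase detection reagent then added and luminescence measured.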
SARS PLpro yeast: inhibitors of SARS-CoV papain-like protease in yeast. Potency, µM (highest dose often 32.9 µM), without a hit: at the highest dose activity, positive = growth rescue, usual class: activators. S. cerevisiae expressing SARS-CoV PLpro, growth rescue. actives 0.19% (n = 330,000); calls by dose curve; further: 0% is about no effect; nearly all actives have a fitted effect of over 55% in size
Pf growth 48h: inhibits P. falciparum growth in the first generation, 48 h; P. falciparum luciferase growth in erythrocytes, 48 h; Potency, µM (series often up to 28.7 µM), for inactives: at the highest dose activity change, negative = inhibition, usual class: inhibitors; actives 5.9% (n = 310,000); further: on the % scale 0 is the no-effect control and ±100 the full control effect
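First compound was added to culture medium, then infected red cells at 0.1% parasitemia and 2% hematocrit (final). After incubation at 37 C under 5% CO2, luciferase detection reagent was dispensed and light output recorded.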
* hit, by the source's call; i = inactive; ? = inconclusive; . = no result shown; [ ] = remark or other dose. An excerpt weighted towards active compounds, which were near 12% of everything screened. Unless noted, the call rests on the fitted dose curve; in most records, active means well fitted curve in the direction sought with a large enough effect; inconclusive means small, poorly fitted or top-dose-only effect, or another doubt; inactive means no such curve, though single readings can be large; an effect the other way counts as inactive or inconclusive. Potency means the concentration at half of the fitted maximal effect.

SMILES	AmpC inh detg	Sm TGR inh	AmpC no deterg	Pf growth 96h	SARS PLpro yeast	Pf growth 48h
O=C(c1ccc2nc(-c3ccco3)c(-c3ccco3)nc2c1)N1CCC2(CC1)OCCO2	-3%	1.6µM*	72%	.	12%	?
COc1ccc(C(=S)Nc2ccc(C)cc2)cc1	-1%	7%	-4%	i	3%	120%
Cc1cc(NCCCO)n2c(nc3ccccc32)c1C#N	-12%	-15%	-20%	?	-17%	10µM*
Cc1oc(-c2ccc(Cl)cc2)nc1CS(=O)CC(=O)NCc1ccc2c(c1)OCO2 (stereo not drawn)	-8%	14µM*	58%	?	11%	16%
COc1cccc(CNc2nccn(-c3cc(C)cc(C)c3)c2=O)c1	4%	3%	.	.	.	.
Nc1nc2n(n1)C(c1ccccc1Cl)CC(c1ccc(F)cc1)N2 (stereo not drawn)	-9%	-21%	24%	1.7µM*	0%	.
COc1cc2c(cc1OC)C(c1ccccc1O)N(C1CC(=O)N(c3ccccc3)C1=O)CC2 (stereo not drawn)	-12%	10µM*	50%	.	-27%	-27%
CCCc1nc([N+](=O)[O-])c(S(=O)(=O)c2ccccc2)n1CC(C)C	2%	0.89µM*	0%	12µM*	?	9.3µM*
CCOC(=O)C(C)Sc1nnc(NC(=O)c2ccc(C)c([N+](=O)[O-])c2)s1 (stereo not drawn)	-13%	8%	-19%	15µM*	-22%	-3%
O=[N+]([O-])c1ccc2c(c1N1CCCCC1)=NC1(CCCCC1)[N+]=2[O-]	2%	0%	72%	12%	-1%	1%
O=C1CC(=O)Nc2cc(S(=O)(=O)Nc3cccc(Br)c3)ccc2N1	-2%	-7%	.	.	.	.
COc1ccccc1NC(=O)Cc1csc(NC(=S)Nc2ccc(C)cc2)n1	2%	-30%	-30%	10µM*	1%	?
Oc1cccc(Nc2nc(NCC3CCCO3)c3ccccc3n2)c1 (stereo not drawn)	?	-3%	-27%	-18%	-1%	0.37µM*
Cn1cccc1CC(=O)N/N=C/c1ccco1	5%	40µM*	-15%	?	-2%	-8%
COc1ccccc1Nc1cc(C)nc2nc(-c3ccccc3)nn12	-4%	-4%	.	.	.	.
CCOc1cc(/C=C2\C(=O)N(c3nc(-c4ccc(Br)cc4)cs3)N=C2c2ccccc2)ccc1O	-9%	-17%	16µM*	4%	14%	.
CCC1OC23CCCCC2C(C#N)(C(=N)O3)C1(C#N)C#N (stereo not drawn)	-8%	?	-10%	251%	4%	-16%
O=S1(=O)c2ccccc2N=NN1Cc1ccc(Cl)cc1	-1%	2.5µM*	-53%	.	-3%	11%
Cc1ccc(-n2c(=O)cc(NCc3cccnc3)[nH]c2=O)cc1	-4%	15%	-6%	1.9µM*	8%	4%
CC(C)c1ccc2c(c1)C1(NN=C(c3ccccc3)S1)C(=O)N2 (stereo not drawn)	-3%	-28%	-35%	?	-80%	3.3µM*
S=C(Nc1ccc(Cl)c(Cl)c1)NC1CCCCC1	-3%	2%	-31%	0%	-33%	13µM*
Cc1cccc(C)c1N(CC(=O)Nc1cc(Cl)ccc1Oc1ccccc1)S(C)(=O)=O	?	2%	0.16µM*	?	-3%	10µM*
COCCNC(=O)Cn1nc(-c2ccccc2F)ccc1=O	-19%	-19%	-8%	3.7µM*	6%	16%
COc1ccccc1NC(=O)NCc1ccc2c(c1)OCO2	0%	-10%	2%	15µM*	-1%	21%
Cc1ccc(OCCSc2nc3ccccc3n2CCC(=O)O)cc1	?	89%	-26%	-6%	-11%	-17%
SMILES	AmpC inh detg	Sm TGR inh	AmpC no deterg	Pf growth 96h	SARS PLpro yeast	Pf growth 48h
O=C(COC(=O)/C=C/c1ccc(OC(F)F)cc1)Nc1ccc(N2CCOCC2)cc1	-11%	-3%	22%	12%	-5%	-17%
CCOC(=O)C1=C(C)OC(N)=C(C#N)C1c1cc2cc(C)ccc2nc1N1CCCCC1 (stereo not drawn)	-10%	3.5µM*	-12%	471%	-20%	?
COc1ccc(C2=CC3=C(Br)C(=O)C(C)(OC(=O)C4CCCC4)C(=O)C3=CO2)cc1 (stereo not drawn)	0%	7.1µM*	-35%	38%	-15%	0%
COC(=O)c1ccc(CNC(=O)c2ccc(S(=O)(=O)N(C)c3ccccc3OC)cc2)cc1	-3%	-22%	-33%	?	-4%[6.58 µM]	?
COc1cccc(N(C(=O)c2ccco2)c2nc(-c3sc(NC(=O)c4ccco4)nc3C)cs2)c1	0%	8%	-29%	?	-10%	?
CC(C)c1ccc(C(=O)CC2(O)C(=O)N(CN3CCOCC3)c3ccccc32)cc1 (stereo not drawn)	0%	-23%	-15%	12µM*	-3%	37%
CCCS(=O)(=O)N1CCC(C(=O)NCCN2CCC(Cc3ccccc3)CC2)CC1	-1%	4%	-4%	2%	3%	4.1µM*
COc1cc(-c2nc3c4ccccc4nc(=S)n3[nH]2)cc(OC)c1OC	?	3%	-43%	-5%	5%	?
Cc1c(Cl)ccc2sc(N3CCN(C(=O)c4ccco4)CC3)nc12	5%	6%	.	.	.	.
Cc1ccc(CN2CC(C(=O)N(C)CC(=O)Nc3cccc(F)c3)CC2=O)cc1 (stereo not drawn)	-10%	-26%	61%	5%	-4%	?
COC(=O)C1=C(C)NC(=O)/C1=C\c1ccc2c(c1)OCO2	?	35µM*	-12%	?	-4%	?
COc1ccccc1N(C(=O)c1ccco1)C(C(=O)NC1CCCC1)c1ccncc1 (stereo not drawn)	8%	4%	-3%	-2%	1%	?
CCOc1ccc(NC(=S)Nc2cccc3cnccc23)cc1	?	-24%	-16%	21%	-25%	0%
Cc1ccccc1SCC(=O)OCC(=O)Nc1sccc1C(N)=O	-11%	-17%	-25%	-19%	-92%	-4%
CC(C)COc1ccc(C(=O)N2CCCCC2CCN2CCOCC2)cc1 (stereo not drawn)	3%	-1%	.	.	.	.
O=C(O)CCc1ccc(-c2ccc(Br)cc2)n1-c1ccccc1O	23%	-18%	.	.	.	.
CCOC(=O)N1CCN(c2cc(NCCC(=O)O)c3c4c(onc24)-c2ccccc2C3=O)CC1	1%	?	222%	-5%	-4%	8.3µM*
Cc1nc(NC(=O)c2ccco2)sc1-c1csc(Nc2ccc(Cl)cc2Cl)n1	?	4%	-32%	8.3µM*	-18%	?
